We go through three molecules from PubChem BioAssay (EPA / NIEHS).

What all share (settings): mRNA level, 48 h; actives raise or lower the signal
Read-out in assay [1]: Cytochrome P450 7A1 (Homo sapiens) (UniProt P22680)
Briefly: LTEA_HepaRG_CYP7A1: Life Technologies and Expression Analysis (LTEA) Assay for Cytochrome P450 7A1 (CYP7A1) using HepaRG (AID 2283496). Put shortly: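 HepaRG, 48 h exposure, 8-pt half-log series from 100 uM, 0.5% DMSO vehicle, duplicates. Readout: TaqMan qRT-PCR mRNA vs three housekeeping genes; bidirectional curve fit against DMSO baseline.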

Read-out in assay [2]: Glutathione S-Transferase (GSTA2), GSTA2 (gene 2939)
Kind of assay: LTEA_HepaRG_GSTA2: Life Technologies and Expression Analysis (LTEA) Assay for Glutathione S-Transferase (GSTA2) using HepaRG (AID 2283497). In short, it runs like this: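 GSTA2 transcript levels came from Fluidigm TaqMan qRT-PCR normalized to three housekeeping genes, fitted in both directions against DMSO. HepaRG cultures received chemicals for 48 h in serum-free induction medium (0.5% DMSO), 8 half-log concentrations up to 100 uM, duplicate.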

Read-out in assay [3]: Glutamate-cysteine ligase catalytic (GCLC), GCLC (gene 2729)
Briefly: LTEA_HepaRG_GCLC: Life Technologies and Expression Analysis (LTEA) Assay for Glutamate-cysteine ligase catalytic (GCLC) using HepaRG (AID 2283498). Put shortly:
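Expression by TaqMan qRT-PCR, normalized to three housekeeping genes (ACTB, GAPDH, POLR2A), with up- or down-regulation fitted against DMSO. HepaRG cells dosed in duplicate for 48 h with 8 half-log concentrations up to 100 uM, vehicle 0.5% DMSO.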

Read-out in assay [4]: growth arrest and DNA damage 45 (GADD45G), GADD45G (gene 10912)
Briefly: LTEA_HepaRG_GADD45G: Life Technologies and Expression Analysis (LTEA) Assay for growth arrest and DNA damage 45 (GADD45G) using HepaRG (AID 2283499). Put shortly:
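GADD45G transcript level by qRT-PCR (housekeeping-normalized: ACTB, GAPDH, POLR2A) after 48 h chemical treatment of a single HepaRG lot in serum-free induction medium; eight-point half-log series up to 100 uM in 0.5% DMSO, duplicates, up- or down-regulation scored.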

Read-out in assay [5]: Glutamate-cysteine ligase regulatory (GCLM), GCLM (gene 2730)
Kind of assay: LTEA_HepaRG_GCLM: Life Technologies and Expression Analysis (LTEA) Assay for Glutamate-cysteine ligase regulatory (GCLM) using HepaRG (AID 2283500). Put shortly: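 GCLM expression quantified by qRT-PCR, normalized to three housekeeping genes, after 48 h chemical treatment of HepaRG cells in duplicate at 8 concentrations (top 100 uM, half-log steps, 0.5% DMSO). Changes fitted both directions against vehicle.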

Read-out in assay [6]: Heat shock 70 kDa protein 1 (HSPA1A), gene 3303
Kind of assay: LTEA_HepaRG_HSPA1A: Life Technologies and Expression Analysis (LTEA) Assay for Heat shock 70 kDa protein 1 (HSPA1A) using HepaRG (AID 2283502). Put shortly: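 HSPA1A expression measured by qRT-PCR with ACTB/GAPDH/POLR2A normalization; curves fitted in both directions relative to DMSO vehicle. Exposure: 48 h in HepaRG cells, duplicate 8-point half-log series from 100 uM, 0.5% DMSO, serum-free induction medium.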

Read-out in assay [7]: Hypoxia-inducible factor 1-alpha (Homo sapiens) (UniProt Q16665)
Kind of assay: LTEA_HepaRG_HIF1A: Life Technologies and Expression Analysis (LTEA) Assay for Hypoxia-inducible factor 1 (HIF1A) Trancription factor using HepaRG (AID 2283503). In short, it runs like this: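 HIF1A transcript level read by qRT-PCR (ACTB, GAPDH, POLR2A normalization) after 48 h chemical exposure of HepaRG cultures. Eight half-log concentrations, top 100 uM, 0.5% DMSO vehicle, duplicates; bidirectional curve fit against DMSO baseline.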

Read-out in assay [8]: 3-Hydroxy-3-Methylglutaryl-CoA Synthase 2 (HMGCS2), HMGCS2 (gene 3158)
Briefly: LTEA_HepaRG_HMGCS2: Life Technologies and Expression Analysis (LTEA) Assay for 3-Hydroxy-3-Methylglutaryl-CoA Synthase 2 (HMGCS2) using HepaRG (AID 2283504). Put shortly: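 Readout is HMGCS2 transcript by qRT-PCR, housekeeping-normalised (ACTB/GAPDH/POLR2A) and fitted bidirectionally against 0.5% DMSO. Differentiated HepaRG cells received chemicals 48 h, duplicate wells, eight half-log concentrations topping at 100 uM.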

Read-out in another assay: HGF (gene 3082)
Kind of assay: LTEA_HepaRG_HGF: Life Technologies and Expression Analysis (LTEA) Assay for Hepatocyte Growth Facto (HGF) using HepaRG (AID 2283505). Put shortly:
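HGF transcript was quantified by TaqMan qRT-PCR against three housekeeping genes after 48 h treatment of HepaRG cells. Exposure ran in duplicate over eight half-log steps topping at 100 uM in 0.5% DMSO vehicle.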

Read-out in assay [9]: Insulin Like Growth Factor 1 (IGF1), IGF1 (gene 3479)
Kind of assay: LTEA_HepaRG_IGF1: Life Technologies and Expression Analysis (LTEA) Assay for Insulin Like Growth Factor 1 (IGF1) using HepaRG (AID 2283506). In short, it runs like this: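 Expression measured by TaqMan qRT-PCR on a Fluidigm array, with three housekeeping genes for normalisation, after 48 h treatment of HepaRG cells. Top concentration 100 uM with half-log steps, 0.5% DMSO vehicle, bidirectional fit.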

Read-out in assay [10]: Intercellular Adhesion Molecule 1 (ICAM1), ICAM1 (gene 3383)
Briefly: LTEA_HepaRG_ICAM1: Life Technologies and Expression Analysis (LTEA) Assay for Intercellular Adhesion Molecule 1 (ICAM1) using HepaRG (AID 2283507). In short, it runs like this: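 ICAM1 transcript levels measured by qRT-PCR, normalized to three housekeeping genes (ACTB, GAPDH, POLR2A), after 48 h chemical exposure of HepaRG cells. Duplicate eight-point half-log series from 100 uM in 0.5% DMSO; gain or loss fitted against vehicle.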

Read-out in assay [11]: Insulin-like growth factor-binding protein 1 (IGFBP1), IGFBP1 (gene 3484)
Kind of assay: LTEA_HepaRG_IGFBP1: Life Technologies and Expression Analysis (LTEA) Assay for Insulin-like growth factor-binding protein 1 (IGFBP1) using HepaRG (AID 2283508). In short, it runs like this:
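Read-out is qRT-PCR transcript level normalized to three housekeeping genes, fitted in both directions against 0.5% DMSO. Differentiated HepaRG cells received eight half-log concentrations (top 100 uM) in duplicate for 48 h in serum-free induction medium.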

Read-out in assay [12]: Interleukin 6 (IL6), IL6 (gene 3569)
Kind of assay: LTEA_HepaRG_IL6: Life Technologies and Expression Analysis (LTEA) Assay for Interleukin 6 (IL6) using HepaRG (AID 2283509). Put shortly:
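Transcript levels, normalized to three housekeeping genes, were quantified by qRT-PCR after 48 h chemical treatment of HepaRG cells. Eight-point half-log series from 100 uM in 0.5% DMSO, duplicates. Fitted both directions against DMSO baseline.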

Read-out in assay [13]: Interleukin 6 Receptor (IL6R), IL6R (gene 3570)
Briefly: LTEA_HepaRG_IL6R: Life Technologies and Expression Analysis (LTEA) Assay for Interleukin 6 Receptor (IL6R) using HepaRG (AID 2283510). Put shortly:
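IL6R transcript level by qRT-PCR after 48 h chemical exposure (8-point, half-log, max 100 uM, 0.5% DMSO vehicle) of HepaRG cells in serum-free induction medium. Normalized to three housekeeping genes; curves fitted in both directions relative to DMSO.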

Read-out in assay [14]: Potassium channel subfamily K member 1 (KCNK1), KCNK1 (gene 3775)
Briefly: LTEA_HepaRG_KCNK1: Life Technologies and Expression Analysis (LTEA) Assay for Potassium channel subfamily K member 1 (KCNK1) using HepaRG (AID 2283511). Put shortly:
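KCNK1 transcript measured by TaqMan qRT-PCR against three housekeeping genes, after HepaRG cells were treated 48 h with eight half-log concentrations (top 100 uM, 0.5% DMSO). Curves fitted bidirectionally relative to vehicle.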

Read-out in assay [15]: Keratin 19 (KRT19), KRT19 (gene 3880)
Briefly: LTEA_HepaRG_KRT19: Life Technologies and Expression Analysis (LTEA) Assay for Keratin 19 (KRT19) using HepaRG (AID 2283512). Put shortly: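 KRT19 transcript measured by TaqMan qRT-PCR, referenced to three housekeeping genes, after HepaRG cells received test chemicals for 48 h. Eight half-log concentrations, top 100 uM, 0.5% DMSO vehicle; increases and decreases both fitted.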

Read-out in assay [16]: JUN Transcription Factor, JUN (gene 3725)
Kind of assay: LTEA_HepaRG_JUN: Life Technologies and Expression Analysis (LTEA) Assay for JUN Transcription Factor using HepaRG (AID 2283513). Put shortly: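 mRNA measured by TaqMan qRT-PCR after 48 h chemical exposure of HepaRG cultures; normalization to three housekeeping genes. Duplicate eight-point half-log curves from 100 uM in 0.5% DMSO; gain or loss fitted against DMSO baseline.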

Read-out in assay [17]: Lipase C (LIPC), LIPC (gene 3990)
Briefly: LTEA_HepaRG_LIPC: Life Technologies and Expression Analysis (LTEA) Assay for Lipase C (LIPC) using HepaRG (AID 2283514). In short, it runs like this: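 LIPC expression was quantified by qRT-PCR against three housekeeping genes (ACTB, GAPDH, POLR2A). Differentiated human HepaRG cells received eight half-log doses (top 100 uM, 0.5% DMSO) in duplicate for 48 h; fitting bidirectional relative to DMSO.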

Read-out in assay [18]: Lipoprotein lipase (LPL), LPL (gene 4023)
Kind of assay: LTEA_HepaRG_LPL: Life Technologies and Expression Analysis (LTEA) Assay for Lipoprotein lipase (LPL) using HepaRG (AID 2283515). In short, it runs like this: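 LPL transcript levels quantified by TaqMan qRT-PCR against three housekeeping genes after 48 h chemical treatment of HepaRG cells. Eight-point half-log series from 100 uM in 0.5% DMSO, tested in duplicate; bidirectional fitting versus vehicle.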

Read-out in assay [19]: Glutathione S-transferase M3 (GSTM3), GSTM3 (gene 2947)
Briefly: LTEA_HepaRG_GSTM3: Life Technologies and Expression Analysis (LTEA) Assay for Glutathione S-transferase M3 (GSTM3) using HepaRG (AID 2283501). In short, it runs like this:
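GSTM3 transcript levels came from Fluidigm TaqMan qRT-PCR normalized to three housekeeping genes, fitted in both directions against DMSO. HepaRG cultures received chemicals for 48 h in serum-free induction medium (0.5% DMSO), 8 half-log concentrations up to 100 uM, duplicate.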

SMILES strings stand for the structures. Active and inactive are the calls of the source. The calls were made as follows: active = hit-call score of the fitted dose curve at least 0.9, where 1 is the maximum; inactive = score below 0.9.

Hypoxia-inducible factor 1-alpha (Homo sapiens), sequence (Q16665 whole entry, looked up): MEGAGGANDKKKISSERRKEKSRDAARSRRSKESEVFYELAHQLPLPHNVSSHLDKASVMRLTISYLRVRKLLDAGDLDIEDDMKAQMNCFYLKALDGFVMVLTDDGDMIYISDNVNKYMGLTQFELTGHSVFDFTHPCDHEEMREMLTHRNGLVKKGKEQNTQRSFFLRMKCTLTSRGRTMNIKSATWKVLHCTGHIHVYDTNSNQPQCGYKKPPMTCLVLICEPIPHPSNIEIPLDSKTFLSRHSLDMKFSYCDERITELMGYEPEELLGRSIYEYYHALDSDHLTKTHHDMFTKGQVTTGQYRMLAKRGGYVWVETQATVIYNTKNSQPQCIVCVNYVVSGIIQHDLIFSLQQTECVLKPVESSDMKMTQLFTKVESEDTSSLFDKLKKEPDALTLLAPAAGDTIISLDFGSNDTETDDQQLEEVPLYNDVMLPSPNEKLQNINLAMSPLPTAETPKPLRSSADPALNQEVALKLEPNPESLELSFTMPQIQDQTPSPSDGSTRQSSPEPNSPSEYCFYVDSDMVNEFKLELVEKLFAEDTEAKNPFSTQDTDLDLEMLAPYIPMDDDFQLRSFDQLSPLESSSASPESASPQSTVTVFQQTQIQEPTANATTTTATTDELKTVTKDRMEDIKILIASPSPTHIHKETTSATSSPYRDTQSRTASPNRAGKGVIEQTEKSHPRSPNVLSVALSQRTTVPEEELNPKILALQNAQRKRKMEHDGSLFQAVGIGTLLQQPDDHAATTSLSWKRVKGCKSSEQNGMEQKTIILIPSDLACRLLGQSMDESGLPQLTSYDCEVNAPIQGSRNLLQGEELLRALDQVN

As for `CCCCOC(=O)c1ccccc1`, the molecule was called inactive in assay [1], in [2], in [3], in assay [4], in [5] and in assay [6]. In addition, the call (in assay [7]; in [8]; with HGF (gene 3082); in [9]; in assay [10]; in [11]) was inactive. For the same molecule, the result in [12], in [13], in assay [14], in [15], in assay [16] and in [17] was inactive. Besides, the outcome in [18] was inactive.

As usually defined, the AC50 is the concentration giving half of the maximal activity seen. Turning to `c1ccc(C(O[C@@H]2CCCN(CCc3ccc4c(c3)OCO4)C2)c2ccccc2)cc1`, the AC50 in assay [1] is 83.6 µM (active); in assay [2], 79.1 µM (active); in [4], 75.3 µM (active); in assay [19], 90.3 µM (active); in assay [6], 80.4 µM (active); in [7] it was 78.3 µM (active). The AC50 in [8] is 80.8 µM (active); with HGF (gene 3082) it was 50 µM (active); in [9], 58 µM (active); in [10] it was 85.3 µM (active); in assay [11], 86.9 µM (active); in assay [15], 40.3 µM (active). The AC50 in assay [17] is 76.5 µM (active). For the same molecule, the outcome in assay [5], in assay [12], in [13], in [14], in assay [16] and in [18] was inactive.

Regarding `O=C(NO)C1(NS(=O)(=O)c2ccc(Oc3ccc(F)cc3)cc2)CCOCC1`, the outcome in assay [1], in assay [3], in assay [5], in assay [19], in assay [6] and in assay [7] was inactive. The call (in the assay with HGF (gene 3082); in assay [10]; in assay [11]; in assay [13]; in [14]; in assay [16]) was inactive. In addition, the molecule was classed as inactive in [17]. Also, the AC50 in assay [2] is 83.5 µM (active); in assay [4], 72.6 µM (active); in [8], 83.3 µM (active); in [9], 50 µM (active); in [15], 71.4 µM (active); in assay [18] it was 76.6 µM (active).
